This note sets out measurements from PubChem BioAssay (NCATS).

Results filed as inconclusive are left out. Active and inactive are the calls of the source. Calls follow the shape of the dose curve; as a rule, active = well fitted curve in the direction sought with a large enough effect; inconclusive = small, poorly fitted or top-dose-only effect, or another doubt; inactive = no such curve, though single readings can be large; an effect the other way counts as inactive or inconclusive.

Test [1] can be described thus: Quantitative High-Throughput drug screen in 47 multiple myeloma cell lines against the NCATS MIPE library collection: KMM1_JCRB cell viability assay (AID 1918960). Also: nearly all actives have a fitted effect of over 30% in size. The essentials: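 Myeloma cells, 500 per well, were exposed to MIPE 4.0 drugs by pin transfer for 48 h at 37 °C, 5% CO2. Viability was read as ATP luminescence with CellTiter-Glo, normalised to DMSO-only (100%) and medium-only (0%) wells.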

The nature of test [2]: Quantitative High-Throughput drug screen in 47 multiple myeloma cell lines against the NCATS MIPE library collection: JIM3_ECACC cell viability assay (AID 1918963; also: nearly all actives have a fitted effect of over 35% in size). The method, boiled down:
(§1)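 Inhibition of cell viability is measured here. Each line was plated at 500 cells per well, treated with MIPE 4.0 drugs, kept 48 hours at 37C, then assayed for ATP content by CellTiter-Glo luminescence.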

Test [3] can be described thus: Quantitative High-Throughput drug screen in 47 multiple myeloma cell lines against the NCATS MIPE library collection: KMS27_JCRB cell viability assay (AID 1918970). Also: nearly all actives have a fitted effect of over 30% in size. The essentials:
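Viability inhibition screen, 48 h compound exposure, luminescent ATP read-out.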

Test [4] is described as follows: Quantitative High-Throughput drug screen in 47 multiple myeloma cell lines against the NCATS MIPE library collection: KMS12PE_JCRB cell viability assay (AID 1918972). Also: nearly all actives have a fitted effect of over 30% in size. The method, boiled down: (§2)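 qHTS of the MIPE 4.0 collection: 500 myeloma cells/well, 48 h drug exposure at 37C in 5% CO2, then CellTiter-Glo for 5 min at room temperature before luminescence reading.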

The nature of test [5]: Quantitative High-Throughput drug screen in 47 multiple myeloma cell lines against the NCATS MIPE library collection: KMS20_JCRB cell viability assay (AID 1918973). Also: nearly all actives have a fitted effect of over 45% in size. The method, boiled down: (§3)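 Myeloma cells (500 per well) were exposed to MIPE 4.0 compounds by pin transfer and incubated 48 hours at 37C, 5% CO2. Viability was read as ATP by CellTiter-Glo luminescence, normalised to DMSO (100%) and media-only (0%) wells.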

Test [6] in a line: Quantitative High-Throughput drug screen in 47 multiple myeloma cell lines against the NCATS MIPE library collection: NCIH929_DSMZ cell viability assay (AID 1918978). Also: nearly all actives have a fitted effect of over 35% in size. The method, boiled down:
(§4)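 Viability after 48 h drug exposure was measured as ATP-dependent luminescence. Cells, 500 per well, sat at 37 °C under 5% CO2; DMSO wells set 100%, media-only wells 0%.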

The nature of test [7]: Quantitative High-Throughput drug screen in 47 multiple myeloma cell lines against the NCATS MIPE library collection: OCIMY1_PLB cell viability assay (AID 1918979). Also: nearly all actives have a fitted effect of over 35% in size. The method, boiled down:
as §4

The nature of test [8]: Quantitative High-Throughput drug screen in 47 multiple myeloma cell lines against the NCATS MIPE library collection: Karpas417_ECACC cell viability assay (AID 1918961). Conditions: Karpas417 myeloma viability, CellTiter-Glo ATP luminescence, 48 h; viability (% of DMSO): at 45.8 µM (top of the series). The essentials:
as §2
(In general: ATP-based viability assays read luminescence as a measure of living cells.)

The nature of test [9]: Quantitative High-Throughput drug screen in 47 multiple myeloma cell lines against the NCATS MIPE library collection: KHM11_PLB cell viability assay (AID 1918962). Also: nearly all actives have a fitted effect of over 35% in size. The method, boiled down: as §1
Test [10] is described as follows: Quantitative High-Throughput drug screen in 47 multiple myeloma cell lines against the NCATS MIPE library collection: JIM1_ECACC cell viability assay (AID 1918964). The essentials: as §3
The nature of test [11]: Quantitative High-Throughput drug screen in 47 multiple myeloma cell lines against the NCATS MIPE library collection: H1112_PLB cell viability assay (AID 1918967; also: nearly all actives have a fitted effect of over 30% in size). The essentials:
as §3

Test [12] can be described thus: Quantitative High-Throughput drug screen in 47 multiple myeloma cell lines against the NCATS MIPE library collection: Karpas25_ECACC cell viability assay (AID 1918968; also: nearly all actives have a fitted effect of over 35% in size). The essentials:
as §3

Test [13] is described as follows: Quantitative High-Throughput drug screen in 47 multiple myeloma cell lines against the NCATS MIPE library collection: KMS21BM_JCRB cell viability assay (AID 1918974). As to conditions: ATP luminescence, 48 h; viability: at 45.8 µM (top of the series) unless noted. The method, boiled down:
as §3

A short description of test [14]: Quantitative High-Throughput drug screen in 47 multiple myeloma cell lines against the NCATS MIPE library collection: MM1S_ATCC cell viability assay (AID 1918980). Also: nearly all actives have a fitted effect of over 45% in size. The essentials:
as §4

Test [15] can be described thus: Quantitative High-Throughput drug screen in 47 multiple myeloma cell lines against the NCATS MIPE library collection: INA6_PLB cell viability assay (AID 1918965; also: nearly all actives have a fitted effect of over 55% in size). The essentials: as §2
A short description of test [16]: Quantitative High-Throughput drug screen in 47 multiple myeloma cell lines against the NCATS MIPE library collection: JJN3_DSMZ cell viability assay (AID 1918966; also: nearly all actives have a fitted effect of over 50% in size). The method, boiled down:
as §3

The nature of test [17]: Quantitative High-Throughput drug screen in 47 multiple myeloma cell lines against the NCATS MIPE library collection: KMS12BM_JCRB cell viability assay (AID 1918971). Also: nearly all actives have a fitted effect of over 35% in size. The method, boiled down: as §2
A short description of test [18]: Quantitative High-Throughput drug screen in 47 multiple myeloma cell lines against the NCATS MIPE library collection: MMM1_PLB cell viability assay (AID 1918976). Also: nearly all actives have a fitted effect of over 35% in size. The essentials: as §4
The nature of test [19]: Quantitative High-Throughput drug screen in 47 multiple myeloma cell lines against the NCATS MIPE library collection: MOLP8_DSMZ cell viability assay (AID 1918977). Also: nearly all actives have a fitted effect of over 45% in size. The essentials: as §4
Test [20] in a line: Quantitative High-Throughput drug screen in 47 multiple myeloma cell lines against the NCATS MIPE library collection: KMS26_JCRB cell viability assay (AID 1918975). Also: nearly all actives have a fitted effect of over 45% in size. The method, boiled down:
as §2
Potency is read from the fitted curve at half-maximal effect.

`Cc1cn2cc(C(=O)N(C)CCO)cc(N[C@@H]3CCOc4cccc(C)c43)c2n1`: the Potency entry in test [1], in test [2], in test [3], in [4], in test [5] and in test [6] was “inactive” each time. The Potency result in [7] is “inactive”.
As to `COc1cc(Nc2ncc(F)c(Nc3ccc4c(n3)N(COP(=O)(O)O)C(=O)C(C)(C)O4)n2)cc(OC)c1OC`, the Potency in test [8] is 1.05 µM (active); in test [9] it was 1.48 µM (active); in test [2] it was 1.66 µM (active); in test [10], 1.18 µM (active); in test [11], 1.66 µM (active); in test [12] it was 3.32 µM (active). The Potency in test [5] is 1.66 µM (active); in test [13], 0.743 µM (active); in test [6], 3.72 µM (active); in test [14], 20.9 µM (active).
On to `COc1cc(=C2C=c3ccccc3=N2)[nH]c1=Cc1[nH]c(C)cc1C`, for which the Potency was 16.6 µM (active) in test [8]; 0.418 µM (active) in test [9]; 2.35 µM (active) in [2]; 1.18 µM (active) in test [15]; 1.87 µM (active) in test [16]; 5.9 µM (active) in test [11]. In addition, the Potency was 0.743 µM (active) in test [12]; 16.6 µM (active) in [3]; 1.66 µM (active) in [17]; 20.9 µM (active) in test [4]; 7.43 µM (active) in test [5]; 2.09 µM (active) in test [18]. The results for the Potency in test [6], in test [7] and in test [14] were 5.26 µM (active), 3.72 µM (active) and 4.18 µM (active), respectively.
As to `CNC(=O)c1c(F)cccc1Nc1nc(Nc2cc3c(cc2OC)CCN3C(=O)CN(C)C)nc2[nH]ccc12`, the Potency entry in test [8] and in [3] was “inactive” in each case. Moreover, the Potency is 9.35 µM (active) in test [9]; 0.105 µM (active) in test [2]; 5.9 µM (active) in test [15]; 6.62 µM (active) in test [16]; 0.0935 µM (active) in test [12]; 14.8 µM (active) in [17]. The Potency in test [5] was 0.118 µM (active); in [19] it was 7.43 µM (active); in test [6] it was 0.0833 µM (active); in test [7], 0.372 µM (active).
Turning to `CC(C)(O)CCc1ccc(OCc2cc(-c3cccc(OC(F)F)c3)c3ncccc3c2)cc1`, the Potency result in test [1], in test [2], in test [3], in test [17], in [4] and in test [7] was “inactive” each time. The Potency in test [11] is 20.9 µM (active); in [14] it was 14.8 µM (active).
For `C=CC(=O)Nc1cc2c(Nc3ccc(F)c(Cl)c3)ncnc2cc1C#CC(C)(C)N1CCN(C)CC1`, the Potency is 0.59 µM (active) in test [8]; 2.09 µM (active) in [9]; 1.66 µM (active) in [2]; 1.05 µM (active) in [10]; 0.418 µM (active) in test [15]; 5.26 µM (active) in [16]. The Potency in test [11] is 1.87 µM (active); in [12], 0.526 µM (active); in test [3] it was 0.833 µM (active); in test [17], 0.332 µM (active); in [4], 0.833 µM (active); in [5], 0.296 µM (active). Moreover, the Potency is 0.332 µM (active) in test [13]; 1.66 µM (active) in test [20]; 5.26 µM (active) in [18]; 0.833 µM (active) in [6]; 4.69 µM (active) in test [7]; 2.09 µM (active) in test [14].
For the molecule `Cc1cc(N2CCOCC2)cc2[nH]c(-c3c(NC[C@@H](O)c4cccc(Cl)c4)cc[nH]c3=O)nc12`, the Potency in [1] was 0.0526 µM (active); in [2], 0.132 µM (active); in [16], 1.48 µM (active); in [12], 0.0833 µM (active); in test [3] it was 0.332 µM (active); in test [17], 16.6 µM (active). Also, the Potency was 7.43 µM (active) in test [4]; 0.0935 µM (active) in test [5]; 0.526 µM (active) in test [20]; 0.166 µM (active) in test [18]; 11.8 µM (active) in test [19]; 0.0526 µM (active) in [6]. The Potency in [7] is 0.296 µM (active); in test [14], 0.187 µM (active).
Regarding `O=C(Nc1nc2cccc(-c3ccc(CN4CCS(=O)(=O)CC4)cc3)n2n1)C1CC1`, the Potency was 1.66 µM (active) in test [8]; 13.2 µM (active) in test [9]; 18.7 µM (active) in [2]; 5.9 µM (active) in test [10]; 3.32 µM (active) in [15]; 7.43 µM (active) in [16]. Moreover, the Potency in test [11] was 23.5 µM (active); in test [12], 16.6 µM (active); in [17], 7.43 µM (active); in test [5], 18.7 µM (active); in [20] it was 13.2 µM (active); in test [18], 9.35 µM (active). The Potency was 14.8 µM (active) in [19], 23.5 µM (active) in test [7] and 20.9 µM (active) in test [14].
Consider `O=C(C=Cc1cccc(S(=O)(=O)Nc2ccccc2)c1)NO`, for which the Potency is 1.08 µM (active) in test [8]; 3.82 µM (active) in test [9]; 5.4 µM (active) in test [2]; 1.71 µM (active) in test [10]; 3.4 µM (active) in test [16]; 5.4 µM (active) in [11]. The Potency in [12] was 1.08 µM (active); in test [3] it was 2.7 µM (active); in test [17], 1.91 µM (active); in test [4] it was 1.36 µM (active); in [5] it was 1.91 µM (active); in test [13] it was 0.54 µM (active). In addition, the Potency in test [20] was 8.55 µM (active); in test [19], 2.41 µM (active); in test [6], 3.03 µM (active); in [7], 6.79 µM (active); in test [14] it was 1.91 µM (active).
For `COc1ccc(-n2nc(C(N)=O)c3c2C(=O)N(c2ccc(N4CCCCC4=O)cc2)CC3)cc1`, the Potency entry in test [1], in test [2], in [12], in [3], in test [17] and in test [4] was “inactive” in each case. Further, in test [7], the Potency result was “inactive”.
`OCCCNc1cc(-c2ccnc(Nc3cccc(Cl)c3)n2)ccn1`: the Potency in [8] is 0.0469 µM (active); in test [9] it was 0.0187 µM (active); in test [2], 0.0526 µM (active); in [10] it was 0.0526 µM (active); in [15], 0.0264 µM (active); in [16], 0.0935 µM (active). The Potency is 0.059 µM (active) in [11]; 0.0418 µM (active) in test [12]; 0.0418 µM (active) in test [3]; 0.132 µM (active) in test [17]; 0.0935 µM (active) in test [4]; 0.0418 µM (active) in test [5]. Also, the Potency was 0.0372 µM (active) in [13]; 0.132 µM (active) in [20]; 0.166 µM (active) in test [18]; 0.235 µM (active) in [7]; 0.118 µM (active) in test [14].
